Assay outcomes: PubChem BioAssay, National Center for Advancing Translational Sciences (NCATS)
Sampled rows, rich in hits. Any-hit rate of the full collection: about 2.6%.
Cruzain inh noDet: inhibitors of Trypanosoma cruzi cruzain without detergent; Potency, µM, without a hit: max response, negative = inhibition, usual class: inhibitors; 2.3% of 200,000 active; P25779; purified cruzain, Z-FR-AMC fluorescence, no detergent;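 further: plate controls were enzyme without inhibitor for no effect and buffer without enzyme for full effect; nearly all actives have a fitted effect of over 40% in size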
Target sequence (P25779 123-467 limits assumed): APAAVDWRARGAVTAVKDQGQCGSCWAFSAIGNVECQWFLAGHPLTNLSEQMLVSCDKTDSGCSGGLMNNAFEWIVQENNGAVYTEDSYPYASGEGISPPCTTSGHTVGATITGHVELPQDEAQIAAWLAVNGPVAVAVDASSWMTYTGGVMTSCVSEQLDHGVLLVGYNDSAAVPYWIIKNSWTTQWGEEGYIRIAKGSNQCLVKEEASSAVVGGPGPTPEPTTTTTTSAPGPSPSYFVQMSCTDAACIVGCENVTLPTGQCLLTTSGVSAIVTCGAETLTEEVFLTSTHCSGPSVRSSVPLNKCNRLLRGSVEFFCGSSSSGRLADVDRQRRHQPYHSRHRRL
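Detergent-free condition (0.00005% Triton X-100) in acetate buffer pH 5.5 with DTT. 1.5 nM enzyme and compound were pre-mixed 15 min, then 2 uM Z-FR-AMC substrate added; reaction progress from fluorescence change between first and third reads (60 s).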
Cruzain Triton: blocks cruzain activity in presence of Triton detergent | 0.43% of 200,000 active | Potency, µM, for the others: max response, negative = inhibition, most hits filed as inhibitors | purified cruzain, Z-FR-AMC fluorescence, 0.01% Triton | P25779;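 further: plate controls were neutral wells for no effect and buffer without enzyme for full effect; nearly all actives have a fitted effect of over 40% in size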
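Read-out: AMC fluorescence (360 nm excitation, 450 nm emission), four reads over 2 min, first-to-third difference used. Conditions: cruzain 1.5 nM, Z-FR-AMC 2 uM, pH 5.5 acetate, 5 mM DTT, 0.01% Triton X-100.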
Numbers without * were called inactive; ? = inconclusive. The call rests on the fitted dose curve; in most records, active means well fitted curve in the direction sought with a large enough effect; inconclusive means small, poorly fitted or top-dose-only effect, or another doubt; inactive means no such curve, though single readings can be large; an effect the other way counts as inactive or inconclusive. Potency means the concentration at half of the fitted maximal effect.

SMILES	Cruzain inh noDet	Cruzain Triton
COc1ccc(N2CCN(c3oc(/C=C/c4cccc(OC)c4)nc3C#N)CC2)cc1	6.1%	4.3%
CC(=O)c1ccc(NC(=O)c2ccc3nc(-c4ccco4)c(-c4ccco4)nc3c2)cc1	?	14.1µM*
O=C(CSc1nnc(-c2cccs2)n1-c1cccc(Cl)c1)c1cccc2c1OCCO2	25.1µM*	2.0%
C=Cc1ccc(Cn2c(C(=O)O)c(CNCc3ccc(F)cc3)c3ccc(C)cc32)cc1	?	-12.8%
O=C(NCc1ccccn1)c1ccc([N+](=O)[O-])cc1	-9.1%	-1.8%
CCOC(=O)c1cc(-c2ccccc2)sc1NC(=O)C(C)N1C(=O)NC(C)(c2ccc(Cl)cc2)C1=O (stereo not given)	3.98µM*	0.2%
CCS(=O)(=O)N1Cc2ccccc2CC1C(=O)Nc1nnc(SCc2ccc(C#N)cc2)s1 (stereo not given)	25.1µM*	-5.6%
Cn1nccc1C(=O)Nc1ccn(C23CC4CC(CC(C4)C2)C3)n1	-7.2%	-5.0%
CCCOc1ccc(C(=O)Nc2cccc(NC(=O)c3ccc(Cl)cc3Cl)c2)cc1	?	2.0%
O=C1C=CC[C@@H]2[C@H]3CCCN4CCC[C@@H](CN12)[C@@H]34	-16.8%	2.5%
O=C(Cc1ccccc1)c1nc2ccccc2s1	-12.9%	-14.9%
O=C(CN1CCN(c2ccccc2)CC1)Nc1ccc2c(c1)CCC2	1.5%	-0.6%
O=C(CNC(=O)C(c1ccccc1)c1ccccc1)OCC(=O)c1cccs1	12.6µM*	20µM*
CCNc1ncc2nc(-c3ccc(F)cc3)c(=O)n(-c3ccc(OC)cc3)c2n1	1.1%	-4.5%
COC(=O)C1(C(=O)OC)C/C=C\Cc2ccccc2[C@@H]1C[N+](=O)[O-]	-0.7%	0.8%
O=C(NCCOc1ccccc1)O[C@@H]1C(=O)c2cc(Br)ccc2O[C@H]1c1ccc2c(c1)OCO2	-1.0%	-2.4%
CCn1cc(C(=O)NCc2ccc(Cl)cc2)c(=O)c2cc(S(=O)(=O)N(C)C3CCCCC3)ccc21	-15.9%	-1.7%
CSc1nc2ccccc2cc1/C=C(\C#N)c1ccc(Cl)c(Cl)c1	25.1µM*	-0.3%
COCCNC(=O)CCCn1c(SCC(=O)Nc2cccc(C)c2)nc2c(sc3ccccc32)c1=O	12.4%	1.7%
CCOC(=O)c1sc(NC(=O)CSc2nc3c(cc2C#N)CCCCCC3)c(C#N)c1C	?	-3.1%
CCC1(c2ccc(F)cc2)NC(=O)N(CC(=O)Nc2ccc(-c3nc4ccc(C)cc4s3)cc2)C1=O (stereo not given)	12.6µM*	-11.1%
CCOc1ccc(N2C(=O)CC(S/C(N)=N/N=C/c3cccs3)C2=O)cc1 (stereo not given)	10µM*	-0.2%
Oc1cccc(-c2nc3c4c(ncn3n2)-c2ccccc2CC42CCCC2)c1	4.3%	9.6%
O=C(Nc1cc(Cl)cc(Cl)c1)c1cc(S(=O)(=O)N2CCc3ccccc3C2)ccc1F	15.8µM*	1.3%
CC1(C)CC2CC(C)(CN2C(=O)COC(=O)CNC(=O)c2ccc(Cl)c(Cl)c2)C1 (stereo not given)	7.94µM*	7.94µM*
SMILES	Cruzain inh noDet	Cruzain Triton
O=C1NC(=Nc2ccc(Cl)cc2)/C(=C/c2ccco2)S1	5.01µM*	-20.7%
Cc1ccc2oc3c(c(=O)c2c1)C(c1cccc(Br)c1)N(Cc1ccco1)C3=O (stereo not given)	25.1µM*	7.1%
O=S(=O)(c1ccccc1)N1CCC2(CCCN(c3cccc(-c4ccccc4)c3)C2)CC1	?	0.4%
Cc1ccc(-n2c(C)cc(-c3csc(N)n3)c2C)cc1	25.1µM*	-0.7%
COc1ccc(-c2c3c(=O)n(C)c(=O)n(C)c3c3c(-c4ccccc4)nc4ccccc4n23)cc1	9.8%	-0.9%
Cc1nc(SCC(=O)Nc2ccc(F)cc2)c(C#N)c(C)c1CC(=O)c1ccc(Br)cc1	?	-0.5%
O=C(COC(=O)c1cccs1)Nc1nc(-c2ccccc2)cs1	10µM*	-0.3%
COC(=O)CN(C#N)c1nc(C)cc(C)n1	-1.8%	-2.4%
CCOC(=O)c1ccc(NC(=O)C2CCN(C(=O)N3CC(C)Oc4ccc(C)cc43)CC2)cc1 (stereo not given)	-3.5%	-1.7%
COc1ccc(NC(=O)C2=C(C)Nc3nc(SCc4ccccc4C)nn3C2c2cc(OC)c(O)c(OC)c2)cc1 (stereo not given)	10µM*	-4.5%
O=C1c2cccc(O)c2C(=O)c2c(O)cccc21	-14.7%	2.3%
COc1ccc(/C=N/NC(=O)c2cccc(NC(=O)c3ccc(Cl)cc3)c2)c(OC)c1	?	-7.0%
O=C(Nc1cc(Sc2ccccn2)cc([N+](=O)[O-])c1)c1ccc([N+](=O)[O-])cc1	31.6µM*	-0.4%
CCOc1ccc(OCC)c(NC(=O)c2nnn(CC(=O)Nc3cc(Cl)ccc3OC)c2N)c1	2.4%	-2.1%
COc1ccc(C)cc1N(C(=O)c1ccccc1)c1nc2ccccc2s1	?	-3.5%
Cc1onc(-c2ccccc2Cl)c1C(=O)Oc1ccccc1F	-6.6%	0.5%
COC(=O)NC(CCc1ccccc1)C(C(C)=O)C(=O)OC (stereo not given)	-3.1%	-1.6%
Cc1c(Cl)ccc2sc(NC(=O)CN3C(=O)c4ccccc4C3=O)nc12	10µM*	-0.1%
Cc1ccc(C)n1NC(=O)c1ccc(Cl)cc1	-3.9%	1.2%
CCOC(=O)c1c(NC(=O)C(C)N2CCN(C(=O)c3ccco3)CC2)sc2c1CCCC2 (stereo not given)	?	-1.3%
CC(C)C(c1nnnn1C1CCCC1)N1CCc2ccccc21 (stereo not given)	1.9%	0.0%
CC(=O)NCCNc1ncncc1-c1ccc(N(C)C)cc1	-3.6%	-1.2%
CS(=O)(=O)Nc1cccc(-c2ccc3ncnc(NCc4cccs4)c3c2)c1	-6.3%	-7.0%
CCN1C(=O)c2ccccc2Sc2ccc(NC(=O)Nc3ccc(C(C)=O)cc3)cc21	20.5%	-5.2%
S=C1NC=NC2N=CNC12 (stereo not given)	?	3.2%
SMILES	Cruzain inh noDet	Cruzain Triton
O=C(c1ccco1)[C@@H]1[C@@H]2C(=O)N(c3ccc(F)cc3)C(=O)[C@@H]2[C@H]2C=Cc3ccccc3N21	25.1µM*	-6.3%
COc1ccc(-c2[nH]n(-c3ccc([N+](=O)[O-])cc3)c(=O)c2C=NCc2ccncc2)cc1	?	-3.6%
Cc1c(F)cccc1NS(=O)(=O)c1cccs1	-3.2%	-1.2%
CCc1cccc(NC(=O)c2sc3nc[nH]c(=O)c3c2C)c1	11.4%	-7.0%
CCC(Oc1ccccc1)C(=O)Nc1ccc(S(=O)(=O)Nc2cnc3ccccc3n2)cc1 (stereo not given)	?	-26.5%
Cc1csc(NC(=O)CSc2nnc(C)n2Cc2ccco2)n1	-0.1%	1.3%
COc1cccc(-n2cc(C(=O)NCCc3ccc(C)cc3)c3ccccc3c2=O)c1	19.9%	0.3%
Clc1ccc(CSC2=NCCN2)cc1Cl	-4.4%	1.2%
CCc1ccccc1OCC(=O)Nc1ccc(S(=O)(=O)Nc2nc(C)cc(C)n2)cc1	?	-7.4%
O=C(Nc1cccc(Cl)c1Cl)c1ccc2c(c1)N(Cc1cccc(Cl)c1)C(=O)c1ccccc1S2(=O)=O	3.98µM*	7.5%
Cc1cc(C)c(S(=O)(=O)N2CCN(C)CC2)c(C)c1	11.6%	5.9%
C/C=C1\C2C=C(C)C[C@@]1(N)c1ccc(=O)[nH]c1C2	-6.1%	-0.8%
